Drawing on PubChem BioAssay AID2320 (National Center for Advancing Translational Sciences (NCATS), 2010), this text covers Potency for 38 compounds.

Molecules are shown by their SMILES. Records with an inconclusive call do not appear. A call without a number means that no potency is given here. Calls of active or inactive are those of the source. The call rests on the fitted dose curve.
Potency means the concentration at half of the fitted maximal effect.

The test can be described thus: A qHTS for Small Molecule Inhibitors of Shiga Toxin (Confirmatory). Further: nearly all actives have a fitted effect of over 75% in size. The conditions noted are these: Cell-based Shiga toxin protection reporter assay; series mostly up to 38.3 µM. Background: qHTS replaces the single test concentration by a dilution series.
In the case of `O=C(NCCN1C(=O)S/C(=C\c2ccc(Cl)cc2)C1=O)c1ccc(F)c(S(=O)(=O)N2CCOCC2)c1`, the Potency is 6.34 µM (active). Regarding `Cc1ccc(N/C(C(Cl)=C(Cl)Cl)=C(/Cl)[N+](=O)[O-])c(C)c1`, the Potency result was “inactive”. Under `N#Cc1ccc(N=c2ssnc2Cl)cc1` stands “inactive”. As for `Cc1noc(/C=C/c2ccco2)c1S(=O)(=O)N1CCC(C(=O)N(C)Cc2ccccc2)CC1`, the Potency is 22.5 µM (active).

On to `CNC(=O)c1cccn(Cc2ccc(C(F)(F)F)cc2)c1=O`, for which the Potency is 0.1 µM (active). Under `O=C(/C=C/c1cn(CC(O)CN2CCCCC2)c2ccccc12)c1cccs1` (stereo not drawn) stands “inactive”. Under `COCCCNC(=O)NC(=O)c1ccccc1` stands “inactive”; under `Cc1ccc(CSc2nnc(CCCCCNC(=O)OC(C)(C)C)o2)cc1`, “inactive”; under `O=S(=O)(c1ccsc1)N1CC=C(c2ccccc2)CC1`, 2.83 µM (active). For `CCOC(=O)C1(CCCc2ccccc2)CCN(C(=O)CCn2cncn2)CC1` the value was “inactive”. Turning to `COc1ccc(-c2cnc[nH]2)cc1`, the Potency entry is “inactive”.

Turning to `Oc1ccc(C2C[C@H]3CC[C@@H]2C3)cc1O` (stereo partly drawn), the Potency is 22.5 µM (active). Take `COc1ccc(C2C(C#N)=C(C)NC3=C2C(=O)CC(C)(C)C3)c(OC)c1` (stereo not drawn): the Potency result is “inactive”. Under `Cc1cc(OCC(=O)NCc2ccccn2)cc(C)c1Br` stands “inactive”; under `Cc1ccc2c(N)[nH]nc2n1`, “inactive”; under `CC(=O)c1cccc(NC(=O)c2ccc(NC(=O)CCS(=O)(=O)c3cccs3)cc2)c1`, “inactive”. As for `COc1ccccc1C(=O)Nc1nnc(SCC(=O)Nc2ccc3c(c2)oc2ccccc23)s1`, the Potency was 3.18 µM (active). Under `COc1ccc(N2CCN(Cc3csc(C)c3-c3ccc(C)cc3)CC2)cc1` stands “inactive”.

As for `Cc1cccc(N2CCN(C(=O)Cc3ccc(Br)cc3)CC2)c1C`, the Potency is 14.2 µM (active). Under `CC(C)(C)C1CCC(C(=O)OCC(=O)c2ccc[nH]2)CC1` (stereo not drawn) stands 2.52 µM (active); under `NC(=O)C1CCN(C(=O)C2c3ccccc3C(=O)N3CCc4ccccc4C23)CC1` (stereo not drawn), “inactive”.

On to `N#Cc1cc2c(nc1SCC(=O)Nc1cc(Cl)ccc1Cl)C1CCN2CC1`, for which the Potency was 12.6 µM (active). For `COc1ccc(C/C(O)=C(\C#N)c2nc3ccccc3s2)cc1` the value was “inactive”. Under `CC1CCC/C=C/C2CC(O)CC2C(O)/C=C/C(=O)O1` (stereo not drawn) stands 0.565 µM (active); under `Cc1sc(NC(=O)COc2cccc(-n3cnnn3)c2)c(C#N)c1C`, “inactive”; under `CCOc1cc(S(=O)(=O)N2CCN(Cc3ccccc3)CC2)ccc1Br`, “inactive”. As for `COC(=O)c1ccc(-c2ncc(-c3cccc4ccccc34)o2)cc1`, the Potency was 7.11 µM (active). Under `O=C1ON=C(c2ccccc2)/C1=C/c1ccc(OS(=O)(=O)c2ccccc2)cc1` stands 7.11 µM (active). For `O=C(NC1CCCCC1)c1cccc(S(=O)(=O)N2CCCCC2)c1` the value was “inactive”.

Turning to `COc1ccccc1NC(=O)CSc1nnc(-c2ccco2)n1Cc1ccco1`, the Potency entry is “inactive”. Regarding `CCOc1ccccc1NC(=O)CCS(=O)(=O)c1cccs1`, the Potency entry is “inactive”. For `Cc1ccc(NC(=O)c2cc(S(=O)(=O)N3CCCCC3)ccc2N2CCOCC2)cc1F` the value was 0.04 µM (active). In the case of `O=C(O)Cc1ccc2oc(-c3ccccn3)nc2c1`, the Potency is 12.6 µM (active).

In the case of `Cc1cccc(C(=O)NC(NCCc2ccccc2)C(Cl)(Cl)Cl)c1` (stereo not drawn), the Potency result is “inactive”. Under `CC(OC(=O)c1ccc2c(=O)n3c(nc2c1)CCC3)C(N)=O` (stereo not drawn) stands “inactive”; under `Cc1ccc(OCC(=O)NNC(=O)CCC(=O)Nc2ccc(C)cc2C)cc1`, “inactive”; under `Cc1cccc(NC(=O)C2CCCC2)c1`, 0.0252 µM (active).

For the compound `CC1CCc2sc(C(=O)NN)cc2C1` (stereo not drawn), the Potency entry was “inactive”.
